Entries with a potency or affinity are not part of this list. Inconclusive results are not listed. Calls of active or inactive are those of the source. How the calls were made is not given here.

This experiment in a line: HepG2 cell cytotoxicity, dose response, cytotoxicity control, plate reader, dry powder samples (AID 1159569). Particulars: HepG2 cytotoxicity counterscreen; series mostly up to 50 µM.
Regarding `COc1cccc(C#Cc2ccc([C@H]3[C@@H](CO)N(C(=O)c4ccccn4)[C@H]3C#N)cc2)c1`, the call was inactive.
For the molecule `COc1ccc2c3c([nH]c2c1)[C@H](CO)N(C(=O)C1CCCCC1)CC31CCN(Cc2nccs2)CC1`, the call was inactive.
The same measure for `C[C@H](CO)N1C[C@H](C)[C@@H](CN(C)C(=O)Nc2ccc(-c3ccccc3)cc2)OCc2ccccc2-c2c(n(C)c3ccccc23)C1=O`: “inactive”.
Consider `COc1ccc(-c2ccc([C@H]3[C@H](C#N)N(C(=O)c4cccc(F)c4)[C@H]3CO)cc2)cc1`, for which the result was inactive.
For `C/C=C/c1ccccc1[C@H]1[C@@H](C#N)N(C(=O)NC2CCCC2)[C@H]1CO`, the outcome was inactive.
In the case of `CCCNC(=O)Nc1ccc2c(c1)OC[C@@H](C)N(Cc1ccccc1)C[C@@H](C)[C@H](OC)CN(C)C2=O` it was “inactive”.
In the case of `CO[C@@H]1CN(C)C(=O)c2ccc(NC(=O)Nc3ccccc3F)cc2OC[C@@H](C)N(CCC(F)(F)F)C[C@H]1C` it was “inactive”; in that of `C[C@H](CO)N1C[C@H](C)[C@H](CN(C)S(=O)(=O)c2ccc(C#N)cc2)OCc2ccccc2-c2c(n(C)c3ccccc23)C1=O`, “inactive”.
In the case of `COc1ccc2c3c([nH]c2c1)[C@@H](CO)N(Cc1ccccc1)CC31CCN(Cc2cncnc2)CC1` it was “inactive”; in that of `C[C@@H]1CN([C@@H](C)CO)S(=O)(=O)c2ccc(C#CC3CCCC3)cc2O[C@H]1CN(C)C(=O)Cc1ccncc1`, “inactive”; in that of `C[C@H]1CN([C@@H](C)CO)C(=O)Cc2cc(NC(=O)Nc3ccc(C(F)(F)F)cc3)ccc2O[C@@H]1CN(C)C(=O)Nc1ccc2c(c1)OCO2`, “inactive”.

The record behind these values is PubChem BioAssay AID1159569 (Broad Institute, 2015).
